Assay results reported in PubChem BioAssay AID1159580 (chemical genetic matrix, 2015).
Among all 5,500 compounds or so, about 2,000 (36%) were called active. Another 18% or so got no clear call; they are omitted. Cut-off read from the data, not from the text of the source: active = normalized growth mostly below about 0.91 (no sharp cut-off); inconclusive = no clear call, values can overlap the other calls; inactive = mostly above about 0.92. The list shows a part of the results.

Assay: chemical genetic growth profiling, strain panel (AID 1159580);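 note: tested at 20 µM; growth read once vehicle control cultures reached saturation at 30 °C; 1 = growth at the plate median or of vehicle wells; lower values mean less growth of the strain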
Conditions: S. cerevisiae deletion strains, growth OD
[1] = locus YDL101C, strain DUN1, stronger effect = lower value
[2] = locus YHR030C, strain SLT2, stronger effect = lower value
[3] = locus YJL095W, strain BCK1, stronger effect = lower value
[4] = locus YOR061W, strain CKA2, stronger effect = lower value

Measured: normalized growth

CN(C)/C=C1\CSc2ccc(Cl)cc2C1=O
inactive: locus YAR019C, strain CDC15, stronger effect = lower value 0.927 | locus YBL105C, strain PKC1, stronger effect = lower value 0.957 | locus YBR135W, strain CKS1, stronger effect = lower value 0.965 | locus YBR136W, strain MEC1, stronger effect = lower value 0.949 | locus YBR160W, strain CDC28, stronger effect = lower value 0.95 | locus YDL017W, strain CDC7, stronger effect = lower value 0.953 | locus YDL028C, strain MPS1, stronger effect = lower value 0.953 | [1] 0.975 | locus YDL108W, strain KIN28, stronger effect = lower value 0.947 | locus YDL132W, strain cdc53, stronger effect = lower value 0.956 | locus YDL214C, strain PRR2, stronger effect = lower value 0.763 | locus YDR052C, strain DBF4, stronger effect = lower value 0.967 | locus YDR054C, strain cdc34, stronger effect = lower value 0.94 | locus YDR226W, strain ADK1, stronger effect = lower value 0.947 | locus YDR477W, strain SNF1, stronger effect = lower value 0.832 | locus YER133W, strain GLC7, stronger effect = lower value 0.811 | locus YFL009W, strain cdc4, stronger effect = lower value 0.944 | locus YFL029C, strain CAK1, stronger effect = lower value 0.932 | locus YFR003C, strain YPI1, stronger effect = lower value 0.952 | locus YFR028C, strain CDC14, stronger effect = lower value 0.942 | locus YGR040W, strain KSS1, stronger effect = lower value 0.832 | locus YGR052W, strain FMP48, stronger effect = lower value 0.799 | locus YGR092W, strain DBF2, stronger effect = lower value 0.824 | locus YHR079C, strain IRE1, stronger effect = lower value 0.555 | locus YHR082C, strain KSP1, stronger effect = lower value 0.758 | locus YHR205W, strain SCH9, stronger effect = lower value 0.75 | locus YIL147C, strain SLN1, stronger effect = lower value 0.928 | locus YJL128C, strain PBS2, stronger effect = lower value 1.01 | locus YJL157C, strain FAR1, stronger effect = lower value 0.775 | locus YJR016C, strain ILV3, stronger effect = lower value 0.965 | locus YJR066W, strain TOR1 (second series), stronger effect = lower value 0.728 | locus YJR066W, strain TOR1, stronger effect = lower value 0.633 | locus YKL048C, strain ELM1, stronger effect = lower value 0.937 | locus YKL067W, strain YNK1, stronger effect = lower value 0.771 | locus YKL101W, strain HSL1, stronger effect = lower value 0.861 | locus YKL193C, strain SDS22, stronger effect = lower value 0.938 | locus YKL203C, strain TOR2, stronger effect = lower value 0.886 | locus YLR133W, strain CKI1, stronger effect = lower value 0.799 | locus YLR403W, strain SFP1, stronger effect = lower value 0.792 | locus YMR001C, strain CDC5, stronger effect = lower value 0.941 | locus YMR205C, strain PFK2 (second series), stronger effect = lower value 0.872 | locus YMR277W, strain FCP1, stronger effect = lower value 0.943 | locus YNL006W, strain LST8, stronger effect = lower value 0.952 | locus YNL020C, strain ARK1, stronger effect = lower value 0.817 | locus YNL161W, strain CBK1, stronger effect = lower value 0.955 | locus YNL183C, strain NPR1, stronger effect = lower value 0.559 | locus YNL207W, strain RIO2, stronger effect = lower value 0.922 | locus YNL222W, strain SSU72, stronger effect = lower value 0.955 | locus YNL307C, strain MCK1 (second series), stronger effect = lower value 0.822 | locus YOL078W, strain AVO1, stronger effect = lower value 0.95 | locus YOL136C, strain PFK27, stronger effect = lower value 0.691 | [4] 0.831 | locus YOR119C, strain RIO1, stronger effect = lower value 0.862 | locus YOR231W, strain MKK1, stronger effect = lower value 0.595 | locus YOR329C, strain SCD5, stronger effect = lower value 0.953 | locus YPL031C, strain PHO85, stronger effect = lower value 0.825 | locus YPL153C, strain RAD53, stronger effect = lower value 0.752 | locus YPL204W, strain HRR25, stronger effect = lower value 0.802 | locus YPL209C, strain IPL1, stronger effect = lower value 0.954 | locus YPR025C, strain CCL1, stronger effect = lower value 0.962 | locus YPR106W, strain ISR1, stronger effect = lower value 0.95 | locus YPR111W, strain DBF20, stronger effect = lower value 0.947 | strain NNK1, stronger effect = lower value 0.941 | strain TSCII, stronger effect = lower value 0.942
active: locus YER123W, strain YCK3, stronger effect = lower value 0.565 | locus YFR019W, strain FAB1, stronger effect = lower value 0.771 | [2] 0.311 | [3] 0.444 | locus YLR113W, strain HOG1, stronger effect = lower value 0.537 | locus YML070W, strain DAK1, stronger effect = lower value 0.618 | locus YPL256C, strain CLN2, stronger effect = lower value 0.627

CC(=O)O[C@@H]1CC2C(C)(C)CCC[C@]2(C)C2CC[C@]3(C)C(=CC(=O)O[C@H]3c3ccoc3)[C@@]21C (some centres undefined)
inactive: locus YBR021W, strain FUR4, stronger effect = lower value 1.02 | locus YBR229C, strain ROT2, stronger effect = lower value 1.01 | locus YCL029C, strain bik1, stronger effect = lower value 1 | locus YDL035C, strain GPR1, stronger effect = lower value 1.02 | locus YDL074C, strain BRE1, stronger effect = lower value 1.01 | [1] 1.01 | locus YDL185W, strain tfp1, stronger effect = lower value 1.01 | locus YDL192W, strain arf1, stronger effect = lower value 0.999 | locus YDR101C, strain arx1, stronger effect = lower value 1.01 | locus YDR150W, strain NUM1, stronger effect = lower value 1.02 | locus YDR162C, strain NBP2, stronger effect = lower value 1 | locus YDR318W, strain mcm21, stronger effect = lower value 0.981 | locus YDR388W, stronger effect = lower value 1.01 | locus YDR502C, strain sam2, stronger effect = lower value 0.977 | locus YEL061C, strain CIN8, stronger effect = lower value 1.02 | locus YER110C, stronger effect = lower value 1.01 | locus YER155C, strain BEM2, stronger effect = lower value 1 | locus YER167W, strain BCK2, stronger effect = lower value 1.02 | locus YGL078C, strain dbp3, stronger effect = lower value 0.982 | locus YGL086W, strain mad1, stronger effect = lower value 0.984 | locus YGL248W, strain PDE1, stronger effect = lower value 1.01 | locus YGR135W, strain pre9, stronger effect = lower value 0.978 | locus YGR229C, strain SMI1, stronger effect = lower value 0.97 | locus YGR252W, strain gcn5, stronger effect = lower value 0.993 | [2] 1.02 | locus YHR079C, strain IRE1 (second series), stronger effect = lower value 1 | locus YHR094C, strain hxt1, stronger effect = lower value 1 | locus YHR129C, strain ARP1, stronger effect = lower value 1.02 | locus YHR200W, strain rpn10, stronger effect = lower value 1.01 | locus YIL066C, strain RNR3, stronger effect = lower value 1.02 | locus YIL073C, strain SPO22, stronger effect = lower value 1.02 | locus YIL125W, strain kgd1, stronger effect = lower value 1 | locus YIR030C, strain dcg1, stronger effect = lower value 1 | [3] 0.97 | locus YJL134W, strain LCB3, stronger effect = lower value 1.02 | locus YJL168C, strain set2, stronger effect = lower value 0.994 | locus YJL187C, strain SWE1 (second series), stronger effect = lower value 1 | locus YJR043C, strain POL32, stronger effect = lower value 1.05 | locus YJR075W, strain HOC1, stronger effect = lower value 1.01 | locus YKL009W, strain mrt4, stronger effect = lower value 1.03 | locus YKL068W, stronger effect = lower value 0.989 | locus YKL085W, strain MDH1 (second series), stronger effect = lower value 1.01 | locus YKL085W, strain MDH1, stronger effect = lower value 1.01 | locus YKR001C, strain vps1, stronger effect = lower value 0.967 | locus YLR039C, strain RIC1, stronger effect = lower value 0.902 | locus YLR058C, strain SHM2, stronger effect = lower value 1.01 | locus YLR102C, strain apc9, stronger effect = lower value 1 | locus YLR262C, strain YPT6, stronger effect = lower value 0.928 | locus YLR268W, strain sec22, stronger effect = lower value 0.973 | locus YLR330W, strain CHS5, stronger effect = lower value 1.02 | locus YLR342W, strain FKS1 (second series), stronger effect = lower value 0.983 | locus YLR371W, strain rom2, stronger effect = lower value 1 | locus YLR418C, strain cdc73, stronger effect = lower value 0.941 | locus YML016C, strain PPZ1, stronger effect = lower value 1.02 | locus YML032C, strain rad52, stronger effect = lower value 0.99 | locus YML124C, strain tub3, stronger effect = lower value 0.993 | locus YMR078C, strain ctf18, stronger effect = lower value 0.986 | locus YMR223W, strain ubp8, stronger effect = lower value 0.983 | locus YMR263W, strain SAP30, stronger effect = lower value 1.02 | locus YMR307W, strain GAS1, stronger effect = lower value 1.09 | locus YNL067W, strain RPL9B, stronger effect = lower value 1.01 | locus YNL128W, strain TEP1, stronger effect = lower value 1.03 | locus YNL233W, strain BNI4, stronger effect = lower value 0.948 | locus YNL250W, strain rad50, stronger effect = lower value 0.968 | locus YNL271C, strain bni1, stronger effect = lower value 1 | locus YNL298W, strain CLA4, stronger effect = lower value 0.992 | locus YNL307C, strain MCK1, stronger effect = lower value 0.992 | locus YNL322C, strain KRE1, stronger effect = lower value 1.02 | locus YNR052C, strain pop2, stronger effect = lower value 0.993 | locus YOL006C, strain TOP1, stronger effect = lower value 1.06 | locus YOL012C, strain htz1 0.86 | locus YOL147C, strain pex11, stronger effect = lower value 1.01 | [4] 1.01 | locus YOR069W, strain VPS5, stronger effect = lower value 1.02 | locus YOR136W, strain idh2, stronger effect = lower value 0.997 | locus YOR144C, strain elg1, stronger effect = lower value 0.999 | locus YOR184W, strain ser1, stronger effect = lower value 0.982 | locus YOR316C, strain cot1, stronger effect = lower value 1 | locus YPR119W, strain clb2, stronger effect = lower value 0.985 | locus YPR141C, strain kar3, stronger effect = lower value 1.01 | locus YPR163C, strain tif3, stronger effect = lower value 0.994 | locus YPR167C, strain met16, stronger effect = lower value 0.998 | strain wtn01, stronger effect = lower value 0.996
